TDP1 cell CPT: qHTS for Inhibitors of human tyrosyl-DNA phosphodiesterase 1 (TDP1): qHTS in cells in presence of CPT. chicken DT40 Tdp1-/-;hTDP1 cells + 20 nM CPT, ATP luminescence, 48 h. Potency, µM (top dose mostly 46.2 µM), for the others: at the highest dose activity change, negative = growth inhibition, most hits filed as inhibitors. 12% of 420,000 active; further: potency means the concentration at half of the fitted maximal effect; on the % scale 0 is the no-effect control and ±100 the full control effect; nearly all actives have a fitted effect of over 55% in size
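Chicken DT40 Tdp1-/- cells stably complemented with human TDP1 were seeded at 400 cells/well in medium containing 20 nM camptothecin, exposed to pin-transferred compounds, and grown at 37 °C for at least 48 hr. Viability was read as ATP luminescence.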
BCR signal inh: qHTS Assay to Find Inhibitors of Chronic Active B-Cell Receptor Signaling. 0.05% of 340,000 active. Potency, µM (top dose mostly 46.1 µM), for inactives: at the highest dose activity change, negative = inhibition, most hits filed as inhibitors. ABC-DLBCL IkBa-CBG/CBR reporter, luminescence ratio, 4 h; active means well fitted inhibition curve with a large enough effect in the signal ratio, with a control signal flat, not every such curve was filed as active; inconclusive means small, poorly fitted or top-dose-only effect, or effect the other way, or a change in a side signal; the % refers to the signal ratio;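 further: potency means the concentration at half of the fitted maximal effect; plate controls were basal doxycycline-induced cells for no effect and cells given 10 µM MG132 for full effect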
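Doxycycline induced both beetle luciferases in TMD8 lymphoma cells; IKK-driven degradation limits the IkappaBalpha-fused green signal, while red luminescence normalises for cell number and nonspecific effects. Compounds tested up to 46 uM, 4 hrs.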
SW480 rerep: A quantitative high throughput screen for small molecules that induce DNA re-replication in SW480 colon adenocarcinoma cells | SW480 DNA re-replication, Hoechst DNA content imaging, 48 h | 1.8% of 340,000 active | AID 624297, 2012 | Potency, µM (highest dose often 46.1 µM), inactives show top-dose re-replication activation, most hits filed as activators; further: potency means the concentration at half of the fitted maximal effect; % of control where 0% means no effect; nearly all actives have a fitted effect of over 55% in size
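Treated cells incubate 48 hr (37 C, 5% CO2), are stained 40 min with Hoechst, and nuclear fluorescence is enumerated; a rise in nuclei with high DNA signal marks re-replication.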
TDP1 cell noCPT: qHTS for Inhibitors of human tyrosyl-DNA phosphodiesterase 1 (TDP1): qHTS in cells in absence of CPT; DT40 Tdp1-/- hTDP1 cells, no CPT, ATP luminescence, 48 h; Potency, µM (top dose mostly 46.2 µM), for the others: at the top dose activity change, negative = growth inhibition, hits mostly inhibitors; 15% of 420,000 active; AID 686978, 2013; further: potency means the concentration at half of the fitted maximal effect; on the % scale 0 is the no-effect control and ±100 the full control effect; nearly all actives have a fitted effect of over 55% in size
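Luminescent ATP content (CellTiter-Glo) served as the growth readout. Knockout chicken DT40 cells expressing human TDP1 were exposed to compounds without camptothecin for a minimum 48 hr at 37 °C.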
MCF10A rerep: A quantitative high throughput screen for small molecules that induce DNA re-replication in MCF 10a normal breast cells. MCF 10A DNA re-replication, Hoechst nuclear intensity, 48 h. Potency, µM (titrated, usually from 46.1 µM), without a hit: at the highest dose activity, positive = re-replication, most hits filed as activators. 2.9% of 350,000 active. AID 624296, 2012; further: potency means the concentration at half of the fitted maximal effect; % of control where 0% means no effect; nearly all actives have a fitted effect of over 50% in size
IL1B secr inh: qHTS for Inhibitors of Inflammasome Signaling: IL-1-beta AlphaLISA Primary Screen; 4.7% of 360,000 active; AID 743279, 2014; THP-1 LPS/ATP IL-1B secretion, AlphaLISA, 16 h; hits give low values; activity change, % at 57.5 µM; in the data active means activity change below about -50%; inconclusive means mostly about -30% to -49%; further: on the % scale 0 is the no-effect control and ±100 the full control effect
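Secreted IL-1B measured by AlphaLISA bead assay after 16 h compound exposure of THP-1 cells; compounds (final up to 57.5 uM) added 1 h before LPS (250 ng/mL) and ATP (1.25 mM) stimulation; lower signal means less secretion.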
Active calls of the source: *; ? = inconclusive; / = no result given. Shown are actives, neighbours in structure and some others; about 19% of the full set was active somewhere. Unless noted, the call rests on the fitted dose curve; in most records, active means well fitted curve in the direction sought with a large enough effect; inconclusive means small, poorly fitted or top-dose-only effect, or another doubt; inactive means no such curve, though single readings can be large; an effect the other way counts as inactive or inconclusive.

SMILES	TDP1 cell CPT	BCR signal inh	SW480 rerep	TDP1 cell noCPT	MCF10A rerep	IL1B secr inh
NS(=O)(=O)c1cccc(NC(=O)c2cc3ccccc3o2)c1	?	?	18.4µM*	?	4.7%	-16.1
Oc1c(Br)cc(Br)cc1C=Nc1ccc2c(c1)OCO2	12.7%	6.6%	8.5%	-0.1%	?	53.5
COc1ccc(CNc2ncnc3nc[nH]c23)cc1OC	?	/	/	-10.7%	/	/
CC1(C(=O)NCc2ccccc2Br)CCN1Cc1ccc(-c2ccccn2)cc1 (centres undefined)	14.6µM*	/	/	18.4µM*	/	-28.9
CC(=O)c1cccc(NC(=O)CN2C(=O)c3ccccc3C2=O)c1	40.1%	1.9%	-2.8%	17.5%	-0.7%	35.4
CN(C)c1ccc(NC(=O)CCSc2nc(-c3ccco3)cc(C(F)(F)F)n2)cc1	?	/	/	18.4µM*	/	/
O=C(Nc1ccccc1)N(Cc1cccc(Cl)c1)c1ccccn1	23.1µM*	/	/	?	/	/
COc1cc(C(=O)N/C(=C\c2cn(S(=O)(=O)N(C)C)c3ccccc23)C(=O)N2CCCC2)cc(OC)c1OC	?	-8.5%	-12.3%	?	1.2%	-14.7
COc1cccc(CNC(=O)CCS(=O)(=O)c2ccccc2Cl)c1	13.6%	-3.1%	-10.4%	-13.6%	-1.5%	-9.6
Cc1[nH]c2ccccc2c1C(=O)COC(=O)c1ccc([N+](=O)[O-])s1	?	?	?	-26.9%	-8.9%	38.4
CC(=O)C1=C(C)NC(SCC(=O)c2ccccc2)=C(C#N)C1c1ccco1 (centres undefined)	/	-2.4%	/	/	/	/
COc1cc(-c2nc3ccc(C)cn3c2Nc2ccc3c(c2)OCCO3)ccc1O	?	?	7.6%	?	20.6µM*	?
Cc1cc2c(cc1C)C(c1ccccc1F)CC(=O)N2 (centres undefined)	?	-5.9%	?	?	24.0%	1.9
Cc1ccc(CNS(=O)(=O)c2ccc(CN3C(=O)c4cccnc4C3=O)s2)o1	7.0%	-3.2%	-4.5%	-1.4%	5.8%	3.1
O=C(NN1C(=O)c2ccccc2NC1c1ccc([N+](=O)[O-])o1)c1ccccc1 (centres undefined)	?	?	?	16.4µM*	?	-76.3*
Cc1cc(Br)ccc1NC(=O)CN(C)C(=O)C1CCN(C(=O)c2ccc(Cl)cc2)CC1	?	/	1.8%	?	-11.4%	-26.8
CCOC(=O)c1ccc2c(c1)NCc1cccc(OC)c1O2	10.3µM*	?	-4.9%	10.3µM*	-1.8%	3.2
NS(=O)(=O)c1cccc(NC(=O)COC(=O)CC2CC3CCC2C3)c1 (centres undefined)	-26.7%	-0.7%	-5.9%	1.1%	?	-1.3
Cc1ccc(-c2ccc(/C=C/C(=O)c3ccccc3)o2)cc1	?	?	2.7%	23.1µM*	?	-78.8*
CCOc1ccc(CCNC(=O)c2nn(C)c3c2CSc2ccccc2-3)cc1	16.4µM*	/	/	?	/	/
O=C(NC(Cc1ccccc1)C(=O)O)C1CCN(S(=O)(=O)c2ccccc2C(F)(F)F)CC1 (centres undefined)	-9.4%	1.7%	-3.6%	4.5%	-0.5%	-18.7
COc1ccccc1N1CCN(C(=O)C2CCN(C(=O)c3ccccc3Cl)CC2)CC1	?	0.8%	-5.1%	-24.6%	-1.7%	12.8
CC(=O)N1C(C)(C)CC(=NOS(=O)(=O)c2ccccc2)CC1(C)C	-2.9%	0.5%	-12.5%	1.0%	-9.2%	7.3
Cc1cnn(C(=S)NCc2ccc(Cl)cc2)c1	?	?	?	23.1µM*	-0.4%	-8.3
CCN(CC)CCN(Cc1cc2cc3c(cc2[nH]c1=O)OCO3)C(=S)NCCCOC	1.4%	-11.5%	-4.7%	-8.8%	-0.9%	0.9
SMILES	TDP1 cell CPT	BCR signal inh	SW480 rerep	TDP1 cell noCPT	MCF10A rerep	IL1B secr inh
Cc1ccc(/C(N)=N/OC(=O)CCc2ccccc2)cc1	-9.5%	?	7.8%	-5.7%	7.31µM*	13.0
c1ccc(N2CC3COc4ccccc4C3=N2)cc1 (centres undefined)	2.1%	/	14.6µM*	-9.9%	13µM*	48.4
Cc1ccc(S(=O)(=O)N(CCCO)CC(O)CON=C2c3ccccc3-c3ccccc32)cc1 (centres undefined)	?	?	?	16.4µM*	18.4µM*	?
Cc1ccccc1C(NC(=O)C1CCN(Cc2ccc(Oc3ccccc3)cc2)CC1)c1ccsc1 (centres undefined)	18.4µM*	/	/	18.4µM*	/	?
CC(C#N)Sc1nnc(Nc2ccccc2)s1 (centres undefined)	-105.6%	-12.8%	2.2%	18.4µM*	5.3%	-3.5
COc1cc(/C=C2/C(=O)NN(c3cccc(C)c3)C2=O)cc([N+](=O)[O-])c1O	-1.7%	1.7%	0.6%	-1.7%	?	-14.3
CCC(=O)Nc1cccc2cccnc12	12.0%	1.7%	-39.0%	2.9%	3.0%	11.4
Cc1c(Cl)cccc1NC(=O)NCc1cccnc1	1.4%	7.4%	?	13.2%	-1.7%	19.2
Cn1c(CNC(=O)OC(C)(C)C)nnc1SCC(=O)N1CCOCC1	-6.6%	0.7%	0.5%	1.6%	-0.4%	24.0
CCCN(CCC)CCNC(=O)C1CCN(Cc2nc(-c3ccc(Cl)cc3)oc2C)CC1	?	?	8.2%	23.1µM*	-3.0%	?
C/C(=N\NC(=O)c1cccc(Br)c1)c1ccccn1	0.731µM*	?	?	0.92µM*	2.91µM*	-15.3
O=C(CCn1c(=O)[nH]c2ccsc2c1=O)N1CCN(c2cccc(Cl)c2)CC1	-11.0%	6.8%	4.8%	?	?	-10.2
CCOC(=O)CNC(=O)Cn1c(C)cc2ccccc2c1=O	-28.7%	?	-11.2%	1.0%	0.8%	-65.3*
CN(C)c1ccc(-c2ccnc3c2CC(C)(C(=O)NCc2ccco2)O3)cc1 (centres undefined)	4.11µM*	/	/	6.51µM*	/	-4.7

Screening data as filed in PubChem.
